Laboratory results from PubChem BioAssay (NCATS).
Inconclusive results are not listed. Activity calls are given as the source filed them. The call rests on the fitted dose curve; in most records, active means well fitted curve in the direction sought with a large enough effect; inconclusive means small, poorly fitted or top-dose-only effect, or another doubt; inactive means no such curve, though single readings can be large; an effect the other way counts as inactive or inconclusive.

Tests used:
[1] = qHTS of pediatric cancer cell lines to identify multiple opportunities for drug repurposing: Primary screen for BT-37 cells (AID 1347094);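 further: series mostly up to about 57 µM; plate controls were DMSO for no effect and bortezomib for full effect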
In short: (§1)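 500-1,000 cells/well; 5 h pre-incubation 37 °C/5% CO2; compound pinned; 48 h; CellTiter-Glo, 15 min RT; luminescence. MIPE 11-pt from 0.78 nM, NPC 8-pt from 0.59 nM final. Bortezomib 2.3 µM final as positive control.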

[2] = qHTS of pediatric cancer cell lines to identify multiple opportunities for drug repurposing: Primary screen for NB-EBc1 cells (AID 1347095); further: potency means the concentration at half of the fitted maximal effect;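 on activity change, negative = cytotoxic: plate controls were DMSO neutral control for no effect and bortezomib for full effect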
In short: as §1

[3] = qHTS of pediatric cancer cell lines to identify multiple opportunities for drug repurposing: Primary screen for U-2 OS cells (AID 1347096);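 further: plate controls were DMSO wells for no effect and bortezomib positive control wells for full effect; nearly all actives have a fitted effect of over 50% in size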
In short: (§2)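 Cells (500-1,000/well) in growth media were settled 5 h at 37 degrees C, then given compounds for 48 h. Viability was read as CellTiter-Glo luminescence. Primary runs used MIPE at 11 points (0.78 nM-46 µM) and NPC at 8 points (0.59 nM-46 µM); follow-ups used 11 points.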

[4] = qHTS of pediatric cancer cell lines to identify multiple opportunities for drug repurposing: Primary screen for Saos-2 cells (AID 1347097); further: on the % scale 0 is the no-effect control and ±100 the full control effect; nearly all actives have a fitted effect of over 40% in size
In short: as §1

[5] = qHTS of pediatric cancer cell lines to identify multiple opportunities for drug repurposing: Primary screen for SK-N-SH cells (AID 1347098);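 further: DMSO served as neutral control and bortezomib at 2.3 µM as positive control; on the % scale 0 is the no-effect control and ±100 the full control effect; nearly all actives have a fitted effect of over 65% in size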
In short: (§3)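 Cells (500-1,000/well) rested 5 h, then received compounds for 48 h; metabolically active cells were measured by CellTiter-Glo luminescence. Final concentrations spanned up to 46 µM (MIPE, 11-point) or 0.59 nM-46 µM (NPC, 8-point) in primary screens, 11-point in follow-ups.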

[6] = qHTS of pediatric cancer cell lines to identify multiple opportunities for drug repurposing: Primary screen for NB1643 cells (AID 1347099); further: nearly all actives have a fitted effect of over 50% in size; further: potency means the concentration at half of the fitted maximal effect;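 on activity change, negative = cytotoxic: plate controls were DMSO neutral control for no effect and bortezomib positive control for full effect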
In short: as §1

[7] = qHTS of pediatric cancer cell lines to identify multiple opportunities for drug repurposing: Primary screen for BT-12 cells (AID 1347101);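 further: plate controls were DMSO for no effect and bortezomib positive control for full effect; nearly all actives have a fitted effect of over 25% in size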
In short: as §3

[8] = qHTS of pediatric cancer cell lines to identify multiple opportunities for drug repurposing: Primary screen for OHS-50 cells (AID 1347103); further: nearly all actives have a fitted effect of over 40% in size; further: potency means the concentration at half of the fitted maximal effect;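 on activity change, negative = cytotoxic: plate controls were DMSO neutral control for no effect and bortezomib positive control for full effect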
In short: as §3

[9] = qHTS of pediatric cancer cell lines to identify multiple opportunities for drug repurposing: Primary screen for RD cells (AID 1347104);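 further: plate controls were DMSO for no effect and bortezomib for full effect; nearly all actives have a fitted effect of over 55% in size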
In short: as §1

[10] = qHTS of pediatric cancer cell lines to identify multiple opportunities for drug repurposing: Primary screen for control Hh wild type fibroblast cells (AID 1347106);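 further: series mostly up to about 46 µM; on the % scale 0 is the no-effect control and ±100 the full control effect; a drop in luminescence marks cytotoxicity and a rise apparent proliferation; nearly all actives have a fitted effect of over 55% in size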
In short: as §2

[11] = qHTS of pediatric cancer cell lines to identify multiple opportunities for drug repurposing: Primary screen for Rh30 cells (AID 1347107); further: series mostly up to about 46 µM; on the % scale 0 is the no-effect control and ±100 the full control effect; nearly all actives have a fitted effect of over 75% in size
In short: as §2

[12] = qHTS of pediatric cancer cell lines to identify multiple opportunities for drug repurposing: Primary screen for Rh41 cells (AID 1347108);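 further: series mostly up to about 46 µM; luminescence drop marks cytotoxic hits; nearly all actives have a fitted effect of over 70% in size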
In short: as §1

[13] = qHTS of pediatric cancer cell lines to identify multiple opportunities for drug repurposing: Primary screen for MG 63 (6-TG R) cells (AID 1347105); further: on the % scale 0 is the no-effect control and ±100 the full control effect; nearly all actives have a fitted effect of over 50% in size
In short: as §1

[14] = qHTS of pediatric cancer cell lines to identify multiple opportunities for drug repurposing: Primary screen for LAN-5 cells (AID 1347100);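 further: plate controls were DMSO neutral control for no effect and bortezomib positive control for full effect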
In short: as §2

[15] = qHTS of pediatric cancer cell lines to identify multiple opportunities for drug repurposing: Primary screen for Rh18 cells (AID 1347102); further: on the % scale 0 is the no-effect control and ±100 the full control effect; nearly all actives have a fitted effect of over 65% in size
In short: as §2

CC1=C(/C=C/C(C)=C/C=C/C(C)=C/C(=O)O)C(C)(C)CCC1
inactive: Potency [1] | Potency [2] | Potency [3] | Potency [4] | Potency [5] | Potency [6] | Potency [7] | Potency [9] | outcome [10] | outcome [11] | Potency [12]
active: Potency [8] 0.0309 µM

O=c1[nH]cnc2c1ncn2[C@@H]1O[C@H](CO)[C@@H](O)[C@H]1O
inactive: Potency [1] | Potency [2] | Potency [3] | Potency [4] | Potency [5] | Potency [6] | Potency [7] | Potency [8] | Potency [9] | Potency [13] | outcome [10] | outcome [11] | Potency [12]

O=C(O)COc1nn(Cc2ccccc2)c2ccccc12
inactive: Potency [1] | Potency [2] | Potency [3] | Potency [4] | Potency [5] | Potency [6] | Potency [7] | Potency [8] | Potency [9] | Potency [13] | outcome [10] | outcome [11] | Potency [12]

CC(=O)NC(Cc1ccccc1)C(=O)O (stereo unspecified)
inactive: Potency [1] | Potency [2] | Potency [3] | Potency [5] | Potency [6] | Potency [14] | Potency [7] | Potency [15] | Potency [8] | Potency [9] | outcome [10] | outcome [11] | Potency [12]

CC(C)C(=O)c1c(C(C)C)nn2ccccc12
inactive: Potency [1] | Potency [2] | Potency [3] | Potency [4] | Potency [5] | Potency [6] | Potency [7] | Potency [15] | Potency [9] | Potency [13] | outcome [10] | outcome [11] | Potency [12]

CCN(CC)CCSC(=O)C(c1ccccc1)c1ccccc1
active: Potency [2] 23.7 µM | Potency [6] 23.7 µM
inactive: Potency [1] | Potency [3] | Potency [4] | Potency [5] | Potency [7] | Potency [15] | Potency [9] | Potency [13] | outcome [10] | outcome [11]

O=c1[nH]c(=O)c2[nH]c(=O)[nH]c2[nH]1
inactive: activity change, negative = cytotoxic [1] 0.299% [at 11.5 µM] | activity change, negative = cytotoxic [2] -4.54% [at 9.22 µM] | activity change, negative = cytotoxic [3] -0.365% [at 9.22 µM] | activity change, negative = cytotoxic [5] 13.8% [at 11.4 µM] | activity change, negative = cytotoxic [6] -5.19% [at 9.22 µM] | activity change, negative = cytotoxic [7] 3.54% [at 11.5 µM] | activity change, negative = cytotoxic [15] 4.04% [at 9.22 µM] | activity change, negative = cytotoxic [9] 1.57% [at 9.22 µM] | activity change, negative = cytotoxic [13] -26.1% [at 9.22 µM] | activity change, negative = cytotoxic [10] 8.6% [at 9.22 µM] | activity change, negative = cytotoxic [11] 2.78% [at 9.22 µM] | activity change, negative = cytotoxic [12] -6.34% [at 9.22 µM]

CC(C)(C)C(=O)NCCCC(=O)O
inactive: Potency [1] | Potency [2] | Potency [3] | Potency [4] | Potency [5] | Potency [6] | Potency [7] | Potency [8] | Potency [9] | Potency [13] | outcome [10] | outcome [11] | Potency [12]
